# High-throughput results deposited in PubChem by National Center for Advancing Translational Sciences (NCATS).
# Hits are enriched below; roughly 10% of the tested compounds scored in any of these assays.
# CCT chaperon mod: changes cytosolic chaperonin activity; actives 0.3% (n = 360,000); purified chaperonin ATPase assay, HTRF ADP detection, 30 min; AID 651819; activity change, % (concentration not given with the values), hits read low; in the data active means activity change below about -30%
#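 TRiC (40 or 20 nM final, by batch activity) in 30 mM Tris pH 7.4, 100 mM KCl, 5 mM MgCl2, 1 mM DTT was treated with compound at 76 uM single dose, then 10 uM ATP, 30 min at 37 °C. ADP was read by HTRF Transcreener.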
# Mm-Cpn inhibitor: inhibitors of Methanococcus maripaludis chaperonin TRiC (MmCpn). actives 0.031% (n = 330,000). Potency, µM (doses to about 76.9 µM), without a hit: top-dose activity, negative = inhibition, actives largely listed as inhibitors. purified Mm-Cpn ATPase, ADP Transcreener TR-FRET; further: potency means the concentration at half of the fitted maximal effect; nearly all actives have a fitted effect of over 80% in size
#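 ATP (10 uM final) was added to archaeal chaperonin (25 nM final) after 10 min exposure to test compound at 37°C; after 30 min further incubation, ADP was detected by competitive TR-FRET.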
# G9a inh: G9a (human) methyltransferase inhibition; G9a H3K9 monomethylation, AlphaScreen, 2 h; Potency, µM (highest dose often 102 µM), inactives show at the highest dose activity, negative = inhibition, usual class: inhibitors; actives 8.8% (n = 350,000); further: potency means the concentration at half of the fitted maximal effect; nearly all actives have a fitted effect of over 75% in size
#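 Readings reflect AlphaScreen signal from monomethyl-H3K9 antibody detection. HMT at 20 nM; substrate b-H3K9 500 nM; cofactor SAM 20 uM; 2 h RT reaction; compounds tested as titrations in qHTS with 15 min preincubation.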
# VDR inh: inhibitors of human vitamin D receptor; VDR-SRC2-3 peptide fluorescence polarization, 2 h; Potency, µM, for inactives: max response, negative = inhibition, most hits filed as inhibitors; actives 0.93% (n = 400,000); further: potency means the concentration at half of the fitted maximal effect
# Target sequence (P11473 whole entry, looked up): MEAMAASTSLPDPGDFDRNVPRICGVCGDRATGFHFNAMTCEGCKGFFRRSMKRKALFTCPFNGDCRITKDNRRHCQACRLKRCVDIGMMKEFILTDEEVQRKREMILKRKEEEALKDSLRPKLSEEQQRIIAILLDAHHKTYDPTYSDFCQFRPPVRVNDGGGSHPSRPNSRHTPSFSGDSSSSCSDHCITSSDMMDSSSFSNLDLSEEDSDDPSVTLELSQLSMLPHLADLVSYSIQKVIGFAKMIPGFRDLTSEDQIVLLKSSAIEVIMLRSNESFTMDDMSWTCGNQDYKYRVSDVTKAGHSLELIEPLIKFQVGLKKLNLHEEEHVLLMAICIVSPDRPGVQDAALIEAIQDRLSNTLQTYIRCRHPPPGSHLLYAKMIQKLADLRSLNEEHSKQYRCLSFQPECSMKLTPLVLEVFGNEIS
#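 Fluorescence polarization assay measuring small-molecule disruption of VDR binding to the coregulator peptide SRC2-3. Compounds were pin-transferred (23 nl) into the reagent mix and incubated 2 h at room temperature before reading.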
# Sfp inh: Sfp phosphopantetheinyl transferase inhibition; Q9F4F7; Biochemical Sfp PPTase activity, qHTS; Potency, µM, for the others: largest response in the series, negative = inhibition, most hits filed as inhibitors; actives 3.5% (n = 310,000);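 further: the enzyme is Sfp with the accession as filed and its product quenches rhodamine fluorescence; potency means the concentration at half of the fitted maximal effect; 0% = enzyme reaction without inhibitor and -100% = no enzyme wells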
#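 Sfp 15 nM + cpd, 15 min RT; start w/ rhodamine-CoA 5 uM, BHQ-2-YbbR 12.5 uM (final); 50 mM Hepes pH 7.6, 10 mM MgCl2, 0.01% NP-40, 0.01% BSA; read 525/598 nm at 0 and 30 min.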
# PLK1 PBD inh: PLK1 (human) polo-box domain binding inhibition | P53350 | Plk1 PBD binding of FITC phosphopeptide, fluorescence polarization | Potency, µM, for inactives: max response, negative = inhibition, usual class: inhibitors | actives 2.8% (n = 360,000) | AID 720504; further: potency means the concentration at half of the fitted maximal effect; series mostly up to about 57 µM; nearly all actives have a fitted effect of over 65% in size
# An asterisk follows results filed as active; ? = inconclusive; nt = no result given; [ ] = dose if it differs, or a comment. Unless noted, the call rests on the fitted dose curve; in most records, active means well fitted curve in the direction sought with a large enough effect; inconclusive means small, poorly fitted or top-dose-only effect, or another doubt; inactive means no such curve, though single readings can be large; an effect the other way counts as inactive or inconclusive. Unless noted, on the % scale 0 is the no-effect control and ±100 the full control effect.
SMILES,CCT chaperon mod,Mm-Cpn inhibitor,G9a inh,VDR inh,Sfp inh,PLK1 PBD inh
CCCN1CCC[C@@H]2Cc3cn[nH]c3C[C@H]21,nt,nt,-2.6%[59 µM],0.2%,?,nt
COCCCNC(=O)c1c(NC(=O)c2ccco2)n(Cc2ccccc2)c2nc3ccccc3nc12,1.0,-2.6%,?,44.7µM*,-10.4%,?
NC(=NCc1ccc(Cl)cc1)SCCCc1cnc[nH]1,nt,nt,46.4%[59 µM],?,-1.7%,nt
Cc1ccnc(NS(=O)(=O)c2ccc(N=Cc3c(O)n(C)c(=O)n(C)c3=O)cc2)n1,-4.9,-15.2%,44.7µM*,-8.2%,-15.4%,-1.4%
O=C1c2ccccc2C(=O)N1SC1CCCCC1,0.9,1.2%,2µM*,20µM*,10µM*,1.89µM*
NC(CCCP(=O)(O)O)C(=O)O (configuration not stated),nt,nt,0.4%[59 µM],-6.7%,nt,nt
CCN1C[C@]2(C)CC[C@H](OC)[C@@]34[C@@H]2[C@H](OC(C)=O)[C@]2(OCO[C@@]25C[C@@H](OC)[C@@H]2C[C@@]3(O)[C@H]5[C@@H]2OC)[C@H]14,nt,nt,20.3%[21.5 µM],-6.3%,15.6%,nt
NC(=O)CNC(=O)[C@H](Cc1ccccc1)NC(=O)[C@H](CCCN=C(N)N)NC(=O)[C@@H](N)Cc1ccc(O)cc1,nt,nt,36.6%[59 µM],2.0%,19.3%,nt
Cc1cc(C=C2C(=O)N(C)C(=S)N(C)C2=O)c(C)n1C1CCCCC1,-5.4,1.1%,35.5µM*,-2.3%,?,?
Cc1nn(Cc2ccccc2)c(C)c1C(=O)OCC(=O)NCc1ccco1,-0.7,-0.2%,?,1.2%,-20.2%,-0.2%
C[N+]1(C)C2CCC1CC(OC(=O)c1ccco1)C2 (configuration not stated),2.6,1.4%,nt,11.6%,-10.0%,0.3%
N#CC(C#N)=Cc1ccc([N+](=O)[O-])c(O)c1,nt,nt,8.91µM*,nt,35.5µM*,nt
CC1Oc2cc3c(-c4c(O)cc(O)c5c(O)c6c(cc45)OC(C)C(C)C6=O)c(O)cc(O)c3c(O)c2C(=O)C1C (configuration not stated),-1.9,-8.8%,12.6µM*,79.4µM*,15.1%,26.7µM*
CSc1ncc(/C=C2/C(=O)NC(=O)N(c3ccc(C(C)C)cc3)C2=O)cn1,-0.4,-0.1%,7.94µM*,?,79.4µM*,15µM*
CC1=C(C(=O)O)N2C(=O)[C@@H](NC(=O)CCCC(=O)O)[C@H]2SC1,1.9,nt,-131.9%[59 µM],-19.7%,5.01µM*,-25.6%
CC1=CC[C@@H]2[C@@H](C1)c1c(O)cc(CC#CCCCNS(C)(=O)=O)cc1OC2(C)C,nt,nt,nt,nt,17.9%,nt
CN(C)c1ccc(C=C2C(=O)NC(=S)NC2=O)cc1,0.1,nt,nt,?,nt,2.67µM*
CNC(=O)Oc1ccc2c(c1)[C@@]1(C)CCN(C)[C@@H]1N2C,nt,nt,7.8%[21.5 µM],0.6%,7.2%,nt
COc1cc(/C=C2/C(=O)N(c3ccccc3)N=C2C)ccc1OS(=O)(=O)c1ccccc1,nt,0.7%,35.5µM*,nt,-22.4%,nt
CCC1(c2ccccc2)C(=O)NC(=S)NC1=O,-3.0,nt,nt,-9.4%,nt,3.1%
NC(N)=NCCCCCCCCCCN=C(N)N,nt,nt,-0.6%[59 µM],-8.1%,?,nt
CO/C1=C\C(C)=C\[C@@H](C)[C@@H](O)[C@H](C)C/C(C)=C/C=C/[C@H](OC)[C@H]([C@@H](C)[C@@H](O)[C@H](C)[C@H]2C[C@@H](O)[C@H](C)[C@@H](C(C)C)O2)OC1=O,nt,nt,25.9%[59 µM],-1.3%,-17.7%,nt
COc1cc(OC)c(/C=C2/C(=O)Nc3ccccc32)c(OC)c1,nt,nt,-4.4%[59 µM],34.5%,nt,nt
COc1ccc(OC)c(N=Cc2c(O)[nH]c(=O)[nH]c2=O)c1,1.0,2.0%,-28.0%,-6.7%,-11.3%,1.0%
CCCCC[C@@H](/C=C/C=C\C/C=C\C/C=C\CCCC(=O)O)OO,nt,nt,27.3%[59 µM],-2.5%,10.8%,nt
